Experimental data from PubChem BioAssay.
A number with no mark means an inactive call. Calls of active or inactive are those of the source.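 Rule for the calls: active = growth inhibition above 50% at the single 2 µM test dose, taken to imply half-maximal potency below 2 µM; inactive = the rest.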

Assay: antimalarial activity against Dd2 strain (AID 2302);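 note: 0% = DMSO untreated growth and 100% = chloroquine plus artemisinin killed control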
Details: P. falciparum Dd2 in RBCs, LDH growth readout, 72 h; at 2 µM; hits give high values

SMILES	growth inhibition
Cc1nc(C(=O)N2CCCC[C@H]2CNC(=O)c2ccc(-c3ccc(N4CCCC4=O)cc3C)cc2)c(-c2ccc(F)cc2)s1	94% (active)
CCCNc1nc(NCc2c(C)cccc2C)nc(NC(C)(C)C)n1	89% (active)
COc1cc2c(cc1N1C[C@@H](C)N[C@@H](C)C1)N(C(=O)c1ccc(-c3ccc(-c4ncc[nH]4)cc3C)cc1)CC2	58% (active)
CCc1cccc2sc(N3CCN(C(=O)c4ccc([N+](=O)[O-])o4)CC3)nc12	94% (active)
O=S(=O)(Nc1cccc(CCN2CCC(N3CCCCC3)CC2)c1)c1ccccc1C(F)(F)F	32%
O=C(c1cccs1)N1CCN(c2ccc([N+](=O)[O-])c(NC3CC3)c2)CC1	95% (active)
Oc1cc(Nc2ccnc3cc(-c4ccc(CN5CCCCC5)o4)c(Cl)cc23)c(Cl)cc1F	64% (active)
O=[N+]([O-])c1ccc(NC(=NCCOc2ccccc2)Nc2ccccc2Br)c(O)c1	70% (active)
COc1ccccc1N1CCN(CCCCNC(=O)c2ccc(NC(=O)c3ccc(C(F)(F)F)cc3)cc2)CC1	37%
COc1cc2ncnc(NCCc3ccccc3Cl)c2cc1OC	11%
O=C(CCc1cnc[nH]1)Nc1cccc(-c2ccc(-c3nc4ccc(F)cc4[nH]3)cc2)c1	79% (active)
CNC(=O)NC1=NC(C)(C)N(OCCCOc2cc(Cl)c(Cl)cc2Cl)C(N)=N1	2%
CC(Cc1ccc(OCCN2CCN(c3cccc(Cl)c3)CC2)cc1)NCC(O)c1cccc(C(F)(F)F)c1 (stereo not drawn)	98% (active)
